Screening results (PubChem BioAssay)
pCIP destab: compounds decreasing mouse p/CIP protein stability | decrease of EGFP signal, % at 10 µM | Q05BA5 | F442A p/CIP-EGFP cells, EGFP fluorescence, 16 h | 0.01% of 290,000 active;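 active means EGFP signal decrease of at least 30% at 10 µM or well 3 SD below plate mean, unless failing retest; inactive means the rest, including hits failing retest or dose response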
HTR5A inv ag: counter-screen for OPRM1-OPRD1 inverse agonists: human HTR5A inverse agonism. P47898. inhibition, % at 9.3 µM. 0.083% of 340,000 active. HTR5A cell line, luminescence; in the data active means inhibition mostly above about 23%, no sharp cut-off; inactive means mostly below about 18%
Target sequence (P47898 whole entry, looked up): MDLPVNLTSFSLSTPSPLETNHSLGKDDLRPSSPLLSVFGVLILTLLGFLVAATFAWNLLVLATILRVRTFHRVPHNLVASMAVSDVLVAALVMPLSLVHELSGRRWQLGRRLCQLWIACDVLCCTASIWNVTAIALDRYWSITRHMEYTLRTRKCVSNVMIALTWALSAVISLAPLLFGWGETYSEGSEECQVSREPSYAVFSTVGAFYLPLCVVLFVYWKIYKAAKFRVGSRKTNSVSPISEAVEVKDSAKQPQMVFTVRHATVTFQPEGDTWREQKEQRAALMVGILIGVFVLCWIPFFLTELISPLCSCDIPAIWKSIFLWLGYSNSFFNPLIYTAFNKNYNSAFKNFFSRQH
OPRM1-OPRD1 inv: mu-delta opioid heterodimer inverse agonism; P35372+P41143; cell-based MOR-DOR heterodimer luminescence; inhibition, % at 9.3 µM; 0.21% of 340,000 active; AID 504357; in the data active means inhibition above about 22%, passing the limit was not always enough
HTR5A ag: HTR5A agonism, opioid heterodimer counter-screen | activation, % at 9.3 µM | AID 504692 | 0.61% of 340,000 active | HTR5A agonist assay, luminescence, cell-based; in the data active means activation mostly above about 9.5%, no sharp cut-off; inactive means mostly below about 7.6%
MIN6 prolif: MIN6 beta-cell proliferation induction; proliferation, % at 10 µM; AID 2380; 0.29% of 330,000 active; MIN6 cells proliferation, ATPlite luminescence, 48 h; cells starved in 0.2% serum; 100% = growth in 10% serum;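 active means compounds whose signal lies at least 3.5 SD above the mean of all wells on their plate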
MOR-DOR ag: agonists of human mu-delta opioid receptor heterodimerization. activation, % at 9.3 µM. cells, OPRM1-OPRD1 heterodimerization, luminescence. AID 504326. P35372+P41143. 0.3% of 340,000 active; in the data active means activation above about 18%
Each line names hits and unclear results; the compound was inactive in the other large screens. Hits are enriched below; roughly 1.4% of the tested compounds scored in any of these assays.

CC1=NN(c2ccccc2)C(=O)/C1=C/C=C/C=C/N(C)C	HTR5A inv ag 22, OPRM1-OPRD1 inv 33
CC(C)Cn1c(N)c(C(=O)NCC2CCCO2)c2nc3ccccc3nc21 (stereo unspecified)	OPRM1-OPRD1 inv 44.2
Cc1nn(-c2ccccc2)c(C)c1NC(=O)COc1ccc2ccccc2c1	HTR5A ag 10.3
C[C@@H]1CN([C@@H](C)CO)C(=O)c2cc(NS(C)(=O)=O)ccc2O[C@@H]1CN(C)Cc1ccc(C(F)(F)F)cc1	none (no result: pCIP destab, MIN6 prolif)
O=C(CN1C(=O)NC2(CCc3ccccc32)C1=O)Nc1ccc(Br)cc1F (stereo unspecified)	none (no result: pCIP destab)
CC(=O)Nc1ccc(C(=O)OCC(=O)c2ccc(C)c([N+](=O)[O-])c2)cc1	none
COc1cc(C(=O)NC(=S)Nc2cccc3nc(C)ccc23)cc(OC)c1OC	HTR5A ag 30.0, MOR-DOR ag 26.5
Cc1cc(C)cc(NC(=O)COC(=O)COc2ccc(N(C)S(=O)(=O)c3cccs3)cc2)c1	none (no result: pCIP destab)
COc1ccccc1NC(=O)CN1CCN(c2ccc(Cl)cc2)CC1	none
COc1ccc(C(C(=O)NC2CCCCC2)N(C(=O)CCl)c2ccc(C)cc2)cc1 (stereo unspecified)	HTR5A ag 30.8, MOR-DOR ag 23.8
COc1ccc(C(C(=O)NC2CCCCC2)N(C(=O)CCl)c2cccc(Cl)c2)cc1 (stereo unspecified)	HTR5A ag 86.4, MOR-DOR ag 94.0 (no result: MIN6 prolif)
O=C(CCc1ccccc1)NNC(=O)Nc1ccc(F)c(Cl)c1	none
CCOC(=O)c1c(C)sc2c1N(C(=O)CCl)c1cc(Cl)ccc1S2	HTR5A ag 19, MOR-DOR ag 36
O=C(Nc1ccc(Cl)cc1)c1cc2c(cc1O)[nH]c1ccccc12	HTR5A ag 14.0
CS(=O)(=O)c1sc(C#N)c2c1C(=O)CC(c1ccccc1)C2 (stereo unspecified)	OPRM1-OPRD1 inv 35
CCc1ccc(NC(=O)CSc2n[nH]c(=O)n2C2CC2)cc1	none (no result: pCIP destab)
Cc1csc(SCC(=O)N(C)c2c(N)n(Cc3ccccc3)c(=O)[nH]c2=O)n1	HTR5A ag 11.6
CCCCN(C(=O)c1ccc(C)cc1)c1c(N)n(CCC)c(=O)[nH]c1=O	none
COc1ccc(Cl)cc1S(=O)(=O)n1ccnc1	HTR5A ag 9.2
CC(=O)N(Cc1c(C)nn(-c2ccccc2)c1Cl)c1ccc(Cl)cc1	none
CCc1nc(SCc2cc(=O)[nH]c3ccccc23)c2c(C)c(C)sc2n1	none (no result: pCIP destab, MIN6 prolif)
Cc1ccc2c(c1)-n1c(nc3cc(Cl)ccc3c1=O)C(CC(C)C)NC2=O (stereo unspecified)	none (no result: pCIP destab, HTR5A inv ag, OPRM1-OPRD1 inv, HTR5A ag, MOR-DOR ag)
O=C(Nc1ccccc1Cl)C(Cl)C(=O)c1ccccc1 (stereo unspecified)	OPRM1-OPRD1 inv 52
Nc1nnc(SCC(=O)NNC(=O)c2ccccc2F)s1	none (no result: pCIP destab)
CN(CCOCCOc1ccc(Cl)cc1Br)Cc1ccccc1	pCIP destab 38
COC(=O)CCN1CCC2CC1c1cc(Cl)ccc12 (stereo unspecified)	none (no result: pCIP destab, MIN6 prolif)
NC(=O)c1ccccc1NC(=O)COC(=O)CSCc1cccc(Cl)c1	none (no result: pCIP destab)
Cc1cc(C(=O)CCl)c(C)n1CCc1ccc(Cl)cc1	HTR5A ag 17, MOR-DOR ag 19
O=C(CN(Cc1ccccc1)C(=O)CCl)c1cccc(Br)c1	HTR5A ag 38, MOR-DOR ag 33 (no result: pCIP destab)
COc1ccccc1NC(=O)CS(=O)(=O)c1cccc2nsnc12	HTR5A ag 12.0
Cc1cc(C)c2nc(-c3ccncc3)cc(C(=O)N3CCN(Cc4ccccc4Cl)CC3)c2c1	HTR5A ag 12.6
CC(CCc1ccccc1)NC(=O)COC(=O)c1cccnc1Cl (stereo unspecified)	none (no result: pCIP destab)
O=C(CSc1nc(O)cc(=O)n1-c1ccc(Cl)c(Cl)c1)Nc1ccc(Cl)cc1Cl	HTR5A ag 10
Cc1cc(NC(=O)CSc2cc(C)c3ccccc3n2)no1	none (no result: pCIP destab)
COc1cccc(OCC(=O)N2CCCc3ccccc32)c1	HTR5A ag 10
c1ccc2c(c1)CCN(c1ncnc3c1[nH]c1ccccc13)C2	MOR-DOR ag 52.0
CCc1ccc(S(=O)(=O)c2nnn3c2nc(NCCNC(C)=O)c2ccccc23)cc1	HTR5A ag 11.1
CCN(C[C@H]1N[C@@](CC)(C(=O)OC)[C@H]2C(=O)N(C)C(=O)[C@@H]12)S(=O)(=O)c1ccc(F)cc1	none (no result: pCIP destab)
O=C(NCC(c1ccc(F)cc1)N1CCOCC1)c1ccc([N+](=O)[O-])o1 (stereo unspecified)	none (no result: pCIP destab)
O=C(NCCC(=O)N1CCN(S(=O)(=O)c2ccccc2Cl)CC1)Nc1ccccc1	none (no result: pCIP destab)
CN(C(=O)c1cccc(NC(=O)Cc2cccc(NC(=O)C3CCN(C(=O)c4ccccc4)CC3)c2)c1)C1CC1	HTR5A ag 9.1 (no result: pCIP destab, MIN6 prolif)
COc1ccc(Oc2nc(-c3ccncc3)nc3ccccc23)cc1	none (no result: HTR5A inv ag, OPRM1-OPRD1 inv, HTR5A ag, MOR-DOR ag)
Cc1cc([N+](=O)[O-])ccc1NC(=O)c1csc(C)c1C	HTR5A ag 13
O=C(CCNS(=O)(=O)c1ccc(Cl)cc1)N1CCCC1	none
CCCN1CCN(CCCNC(=O)C(CC)n2nc(C)c3sc4ccccc4c3c2=O)CC1 (stereo unspecified)	HTR5A ag 10
C#CCNC(=O)C1=C[C@@H](c2ccc3c(c2)OCO3)[C@H](CCCO)[C@@H](OCC)O1	HTR5A ag 11.4
COc1ccc(-c2sc3ccc(N4CCOCC4)cc3c2C#CC2(O)CCCCC2)cc1	HTR5A ag 12.8 (no result: pCIP destab)
c1ccc(N2CCN(c3ncnc4c3oc3ccccc34)CC2)cc1	HTR5A ag 14.2
COc1cc(Cl)c(C)cc1NC(=O)CN1CCN(C(=O)C2CC2)CC1	none (no result: pCIP destab)
CC(=O)Nc1sc2c(c1C(c1cccs1)N1CCOCC1)CCCC2 (stereo unspecified)	HTR5A ag 13.2
Cn1c(-c2ccccc2)c(C(=O)CCl)c2ccccc21	HTR5A ag 44.5, MOR-DOR ag 42.2 (no result: MIN6 prolif)
CCN(CC)CCCN(Cc1cc2cc3c(cc2[nH]c1=O)OCO3)C(=S)NC	HTR5A ag 10.8
O=C(/C=C/c1ccc(Cl)cc1)NCc1cccs1	HTR5A ag 13.1
Cc1cc(C(=O)CN2CCN(CC(=O)Nc3cccc(F)c3)CC2)c(C)n1C1CC1	none (no result: pCIP destab)
CC(=O)N1CCN(C(=O)c2cc(S(=O)(=O)N3CCN(c4ccccc4)CC3)ccc2Cl)CC1	none (no result: pCIP destab)
Cc1cc(O)c(/C=N/Nc2ccc(F)cc2)c(=O)o1	none (no result: HTR5A inv ag, OPRM1-OPRD1 inv, HTR5A ag, MOR-DOR ag)
N#Cc1nc(Nc2cc(F)cc(F)c2)c2ncn(CC(F)F)c2n1	none (no result: pCIP destab)
Cc1cccc2sc(N(CCCN(C)C)C(=O)c3ccc(S(=O)(=O)N4CCc5ccccc5C4)cc3)nc12	none
Cc1nn(-c2ccccc2)c(Cl)c1CN(C(=O)CCl)c1ccc(Cl)cc1	HTR5A ag 50, MOR-DOR ag 67 (no result: MIN6 prolif)
C[C@H](CO)N1C[C@H](C)[C@@H](CN(C)C(=O)NC2CCCCC2)Oc2ccc(NC(=O)C3CCCCC3)cc2C1=O	none (no result: pCIP destab)
